# Bioassay records (PubChem)
# An excerpt weighted towards active compounds, which were near 19% of everything screened.
# IL1B secr inh = inhibitors of inflammasome signaling (IL-1 beta secretion) | THP-1 LPS/ATP IL-1B secretion, AlphaLISA, 16 h; active compounds read low | activity change, % at 57.5 µM | actives 4.7% (n = 360,000) | AID 743279; in the data active means activity change below about -50%; inconclusive means mostly about -30% to -49%
#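 Secreted IL-1B measured by AlphaLISA bead assay after 16 h compound exposure of THP-1 cells; compounds (final up to 57.5 uM) added 1 h before LPS (250 ng/mL) and ATP (1.25 mM) stimulation; lower signal means less secretion.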
# HT1080NT lethal = kills 2HG-producing HT-1080-NT fibrosarcoma cells | HT-1080-NT fibrosarcoma viability, CellTiter-Glo ATP luminescence, 48 h | Potency, µM (highest dose often 46.1 µM), inactives show at the top dose activity, negative = less viability, hits mostly cytotoxic | actives 1.6% (n = 360,000) | AID 686970;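 further: NT is the 2HG producing partner of a matched IDH1 knockdown line; potency means the concentration at half of the fitted maximal effect; 0% = DMSO-treated cells and -100% = media-only wells without cells; nearly all actives have a fitted effect of over 55% in size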
#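 Viability by CellTiter-Glo luminescence after 48 h compound exposure at 37C of HT-1080-NT cells (750/well, RPMI, 5% FBS). % activity scaled between DMSO wells and medium-only wells, then curve-fitted and categorized by curve class.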
# TDP1 cell CPT = growth inhibition of DT40 Tdp1-/-;hTDP1 cells with camptothecin (screen for TDP1 inhibitors) | chicken DT40 Tdp1-/-;hTDP1 cells + 20 nM CPT, ATP luminescence, 48 h | Potency, µM (top dose mostly 46.2 µM), for the others: at the highest dose activity change, negative = growth inhibition, usual class: inhibitors | actives 12% (n = 420,000) | AID 686979; further: potency means the concentration at half of the fitted maximal effect; nearly all actives have a fitted effect of over 55% in size
#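 Cell growth measured by CellTiter-Glo luminescence after a minimum 48 h, 37 C compound exposure with 20 nM CPT in Tdp1-knockout DT40 cells stably expressing hTDP1, seeded 400/well; qHTS titration format.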
# DT40 TDP1 no CPT = qHTS for Inhibitors of human tyrosyl-DNA phosphodiesterase 1 (TDP1): qHTS in cells in absence of CPT; DT40 Tdp1-/- hTDP1 cells, no CPT, ATP luminescence, 48 h; actives 15% (n = 420,000); Potency, µM (titrated, usually from 46.2 µM), inactives show at the highest dose activity change, negative = growth inhibition, actives largely listed as inhibitors; further: potency means the concentration at half of the fitted maximal effect; nearly all actives have a fitted effect of over 55% in size
#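 Camptothecin absent (DMSO only). Human TDP1-complemented DT40 knockout cells, 400 cells/well, 37 °C for minimum 48 hr; ATP measured via CellTiter-Glo, 30 min dark incubation, luminescence.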
# HT1080 IDH1KD tx = kills HT-1080 cells with IDH1 knockdown; HT-1080 IDH1 knockdown viability, ATP luminescence, 48 h; actives 2% (n = 360,000); Potency, µM (titrated, usually from 46.1 µM), inactives show top-dose activity, negative = toxicity, hits mostly cytotoxic; AID 686971;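 further: potency means the concentration at half of the fitted maximal effect; 0% = DMSO wells and -100% = cell-free medium wells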
#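 Luminescent ATP read-out (CellTiter-Glo, 10 min at room temperature) after 48 h compound exposure at 37 °C gave viability of IDH1-knockdown HT-1080 cells. Activity was normalised to DMSO and cell-free wells, then fitted as concentration-response curves.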
# An asterisk follows results filed as active; ? = inconclusive; . = no result given; [ ] = dose if it differs, or a comment. Unless noted, the call rests on the fitted dose curve; in most records, active means well fitted curve in the direction sought with a large enough effect; inconclusive means small, poorly fitted or top-dose-only effect, or another doubt; inactive means no such curve, though single readings can be large; an effect the other way counts as inactive or inconclusive. Unless noted, on the % scale 0 is the no-effect control and ±100 the full control effect.
SMILES,IL1B secr inh,HT1080NT lethal,TDP1 cell CPT,DT40 TDP1 no CPT,HT1080 IDH1KD tx
CCOC(=O)C1(CCCc2ccccc2)CCN(Cc2cnc(C)s2)CC1,-88*,18µM*,21µM*,10µM*,?
CCc1ccc(C2CC(=O)c3c([nH]c(C(=O)OCC4CCCCC4)c3C)C2)cc1 (stereo unspecified),.,.,-25%,?,.
CC(=O)c1ccc(NC(=O)CCCN2C(=O)/C(=C/C(C)=C/c3ccccc3)SC2=S)cc1,-66*,6%,?,23µM*,0%
COc1ccccc1-c1ccc2ncnc(N3CCNCC3)c2c1,.,.,?,14%,.
CCN(CC)CCNCC1C(=O)O[C@@H]2C[C@@]3(C)CCC[C@H](C)C3=C[C@H]12 (stereo partly specified),.,?,?,13µM*,16µM*
O=C(NCCOc1ccc(F)cc1)c1ccccc1SCc1ccccc1,-108*,-6%,-26%,?,-5%
CC(C)CCC(CCNCc1ccccn1)c1ccc(Cl)cc1 (stereo unspecified),-98*,?,-89%,15µM*,?
CN(C)C(=O)Cn1cnc2c(cnn2-c2ccccc2Cl)c1=O,-13,0%,-4%,-4%,-1%
O=C1CSC(=Nc2cccc([N+](=O)[O-])c2)N1,12,-7%,-4%,-17%,-2%
CCOC(=O)[C@]12CCCC=C1N(Cc1ccccc1)C(=O)[C@H](CC(=O)NCCCN1CCCC1=O)C2,4,21%,-3%,-2%,26%
Cc1cccc(Nc2nc3c(c(=O)n(C)c(=O)n3C)n2Cc2ccccc2)c1,14,8%,-16%,-1%,-3%
C=CC[C@@H](Cc1ccc(F)cc1)C(=O)OC[C@@H]1CCCN1C(=O)[C@@H](CC=C)CC(=O)N[C@H](CO)Cc1ccccc1,?,-17%,10µM*,16µM*,?
CC(C)CNC(=O)/C=C/c1cccs1,3,14%,1%,4%,22%
CCN(Cc1ccccc1)Cc1ccc(OCc2ccccc2)c(OC)c1,11,-5%,-22%,?,-12%
COc1ccc(-c2c(=O)n(OCc3ccccc3[N+](=O)[O-])c3ccccc3[n+]2[O-])c(OC)c1,-9,14%,?,18µM*,-7%
Cc1ccc(-c2nn3c(C)nnc3c3ccccc23)cc1S(=O)(=O)NC(C)(C)CO,98,-10%,?,?,?
CC(=O)N1CCc2c(sc3c2c(=O)n(-c2ccccc2)c(=O)n3Cc2cccc(C(F)(F)F)c2)C1,.,.,16µM*,18µM*,.
CN(Cc1cc(Br)cc(Br)c1N)C1CCCCC1,.,.,?,9.4µM*,.
Cc1cccc(-n2nc(C(=O)Nc3ccccc3)n3c(=O)cc(-c4ccccc4)nc23)c1,-9,?,?,16µM*,14%
CC(C)(C)n1cnc2cc(NCc3ccc(Br)cc3)ccc21,?,-10%,?,?,-27%
CN(Cc1ccccc1)C(=O)c1ccccc1C(=O)OCC(=O)N(Cc1ccccc1)C(C)(C)C,-50*,1%[9.24 µM],23µM*,15µM*,-19%
O=C(COc1cccc(C(F)(F)F)c1)Nc1ccc(S(=O)(=O)N2CCCCC2)cc1,?,-29%,?,26µM*,-21%
O=C(c1cccc(Cl)c1)C1CCCN(S(=O)(=O)c2ccccc2)C1 (stereo unspecified),20,2%,?,?,-9%
CCC(=O)Nc1nc(CC(=O)Nc2ccccc2OC)cs1,1,-5%,1%,-22%,-1%
NC(=O)[C@@H]1CC2(CC(c3cccc(NC(=O)COc4ccc(Cl)cc4)c3)=NO2)CN1C(=O)c1ccccc1 (stereo partly specified),-65*,3%,?,?,2%
Cn1cnnc1SCC(=O)Nc1ccccc1,2,17%,13%,1%,10%
